NALP1 inh = inhibitors of NALP1 inflammasome in yeast | S. cerevisiae NALP1/ASC/caspase-1 growth, X-gal OD620, 72 h | 280,000 compounds, 0.61% hits | inhibition, % at 10 µM | AID 2071; in the data active = inhibition mostly above about 24%, no sharp cut-off; inactive = mostly below about 32%
SUMO Mot1 rescue = inhibitors of SUMOylation pathway: yeast Mot1-301 growth rescue; S. cerevisiae Mot1-301 growth rescue, ATP luminescence, 38.5C; percent above DMSO median, 100 means doubled; 320,000 compounds, 1% hits; growth rescue, % at 18.8 µM;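 active = every valid replicate shows activation above 250% relative to neutral control wells; inactive = the rest, any valid replicate at or below 250%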
PolyA inhibitor = inhibitors of polyadenylation in S. cerevisiae. S. cerevisiae SKY197-pL101 polyadenylation reporter, beta-gal luminescence; efflux-impaired pdr1/pdr3 knockout yeast; score 100 = 6 SD above DMSO. activity score, % at 12 µM. 300,000 compounds, 0.02% hits. AID 1875;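 active = lowest replicate activity score at least 50, where 100 means six control SD above control mean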;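 also: yeast exposed to compound for 9 h at 30 °C; higher score means more reporter readthrough which indicates perturbed polyadenylation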
NALP3 yeast inh = blocks the NALP3 inflammasome reconstituted in yeast; Yeast reconstituted NLRP3/ASC/caspase-1, beta-gal luminescence, 24 h; inhibition, % at 10 µM; 330,000 compounds, 0.39% hits;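 active = inhibition of 50% or more; inactive = inhibition below 50%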
Yeast Mot1 SUMO = SUMO pathway inhibitors in yeast Mot1-301 growth | AID 493004 | S. cerevisiae Mot1-301 galactose growth, ATP luminescence, 24 h; -100 = growth of slx-deleted rescue strain | shares compounds with SUMO Mot1 rescue | growth activity, percent, % at 42 µM | 2,300 tested, under 10 active;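 active = Signal drops as the depositor expects, and the fitted half-maximal dose is no more than ten times the top valid tested dose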;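 also: more negative values mean stronger growth rescue toward the control strain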
A number is an active result; i = inactive; ? = inconclusive; nt = no result shown; + = active, no number. A selection: hits, their analogues and other compounds. The true share with any hit is near 1.8%.

SMILES	NALP1 inh	SUMO Mot1 rescue	PolyA inhibitor	NALP3 yeast inh	Yeast Mot1 SUMO
NC(=O)c1ccccc1NC(=O)c1ccc2c(c1)OCO2	i	700	i	i	i
O=C1C=CC[C@H](/C=C/C[C@@H](O)C[C@H](O)CCc2ccccc2)O1	nt	i	i	i	nt
CCN(CC)CCN1C(=O)C(O)=C(C(=O)c2sc(C)nc2C)C1c1cccnc1 (stereo unspecified)	i	i	i	i	nt
CC(=O)NCCc1nc2cc(NC(=O)c3ccc(F)cc3)ccc2n1C	i	741	i	i	i
CCC(CC)C(=O)Nc1ccc(Sc2ccc([N+](=O)[O-])cc2)cc1	i	i	i	i	nt
CC1=C(C(=O)N2CCOCC2)C(c2ccc(O)cc2)NC(=S)N1 (stereo unspecified)	i	583	i	i	i
O=C(NC(=S)Nc1cccnc1)c1cccc(Br)c1	i	i	i	i	nt
Cc1ccc(C(=O)Nc2ccc3c(c2)OCCO3)c(Cl)c1	i	408	i	i	i
Cc1ccc(N2C(=O)C3CCC(C)(C2=O)C3(C)C)cc1 (stereo unspecified)	i	i	i	i	nt
CC1=Nc2ccc(C)cc2N(Cc2ccccc2)C(=O)C1	i	629	i	i	i
C/C(=N\Nc1ccc(F)cc1F)c1ccc(F)cc1	i	i	i	i	nt
Cc1cccc(C(=O)NCC(=O)N2CCN(c3ccc(Cl)cc3)CC2)c1	i	368	i	i	i
CC(C)c1ccc(/C=C2\SC(N3CCCC3)=NC2=O)cc1	i	i	i	i	nt
O=C(c1cc2ccccc2o1)N1CCN(C/C=C/c2ccccc2)CC1	44	541	i	i	i
O=[N+]([O-])c1cc([N+](=O)[O-])c2cc3ccccc3nc2c1	i	468	i	i	i
CC(=O)c1cc2c(cc1NC(=O)C1CN(C(C)=O)c3ccccc3O1)OCO2 (stereo unspecified)	nt	i	nt	i	nt
CCCC(=O)Nc1ccc(Sc2ccc([N+](=O)[O-])cc2)cc1	i	374	i	i	i
O=C(COC(=O)COc1ccccc1Cl)Nc1ccccc1OC(F)F	i	578	i	i	i
CC(C)N1C(=O)S/C(=C\c2ccc(-c3ccc(Cl)c(C(=O)O)c3)o2)C1=O	i	i	i	i	nt
CCN1CCN(c2ccccc2NC(=O)C(C)Oc2ccc(C(C)=O)cc2)CC1 (stereo unspecified)	nt	i	nt	i	nt
COc1cc(C2C(C(C)=O)=C(O)C(=O)N2CCc2c[nH]c3ccccc23)ccc1O (stereo unspecified)	i	i	i	i	nt
CC(=O)N1CCCc2cc(S(=O)(=O)Nc3ccc(C)cc3C)ccc21	i	474	?	i	i
CC1=CC(C)(C)N(C(=O)CN2C(=O)CCC2=O)c2ccccc21	i	i	i	i	nt
COc1ccccc1CC(=O)N1CCN(S(=O)(=O)c2ccccc2)CC1	i	383	i	i	i
CCn1c(=O)n(CC)c2cc(NC(=O)c3ccccc3Cl)ccc21	nt	406	i	i	i
SMILES	NALP1 inh	SUMO Mot1 rescue	PolyA inhibitor	NALP3 yeast inh	Yeast Mot1 SUMO
Cc1ccc(NC(=O)Cn2c(CCC(=O)O)ccc2-c2cccs2)cc1	i	526	i	i	i
COc1ccc(OC)c(CN2CCN(C(=O)CNC(=O)c3ccccc3F)CC2)c1	nt	i	nt	i	nt
Cc1ccc(NC(=S)NC2CC3CCCC(C2)N3Cc2ccco2)cc1 (stereo unspecified)	i	i	i	i	nt
CC(C)C(=O)NNc1ccc(C(F)(F)F)cn1	i	586	i	i	i
Cc1cc(C)cc(OCC(=O)NC2CCCc3ccccc32)c1 (stereo unspecified)	i	461	i	i	i
COc1ccc(CN2CCN(Cc3cccc(OC)c3)C(CCO)C2)cc1 (stereo unspecified)	i	i	i	i	nt
O=C(Nc1ccc2[nH]c(=O)[nH]c2c1)c1c(F)c(F)c(F)c(F)c1F	i	613	i	i	i
COc1ccc(Nc2cc(NCCCO)c([N+](=O)[O-])c3nonc23)cc1	i	382	i	i	i
CC(C)c1cccc(OCCCCN(C)C)c1	i	568	i	i	i
CCCCCC(=O)NC(=S)Nc1ccc(Br)cc1C	i	i	i	i	nt
COc1ccc(NC(=O)c2ccccc2NC(=O)NC2CCCCC2)cc1	i	522	i	i	i
FC(F)(F)c1nnc(-c2ccccc2)nc1Oc1ccc(Cl)cc1Cl	i	739	i	i	i
COc1ccc(-n2c(=O)cc(N3CCN(c4ccccc4F)CC3)[nH]c2=O)cc1	i	i	nt	i	nt
CCC(C)NCCCCOc1cc(C)cc(C(C)C)c1 (stereo unspecified)	i	401	i	i	i
Cc1cccc(C)c1NC(=O)NNC(=O)c1cc(C(C)(C)C)nn1Cc1ccccc1	i	i	i	i	nt
CC(C)c1cc(N2CCOCC2)n2ncc(-c3ccccc3)c2n1	i	489	i	i	i
O=S(=O)(NC1=NCCC1)c1cccc(NC(=S)Nc2ccc(OC(F)F)cc2)c1	nt	i	nt	i	nt
Cc1ccc(C(=O)O/N=C/c2c(N3CCOCC3)n(C)c3ccccc23)cc1	i	i	i	i	nt
COc1ccc(Br)cc1/C(C)=N/NC1=NCCN1	i	i	i	i	nt
Cc1[nH]nc2c1C(c1ccoc1)C(C#N)=C(N)O2 (stereo unspecified)	nt	i	i	i	nt
CCc1nnc(NC(=O)c2ccc(S(=O)(=O)N3CCCCCC3)cc2)s1	i	i	i	i	nt
O=C(CCNC(=O)c1ccc(Cl)cc1)NCc1cccc(C(F)(F)F)c1	nt	i	i	i	nt
CCc1ccc(OCC(=O)N/N=C(\C)c2ccc(-n3ccnc3)cc2)cc1	i	i	i	i	nt
O=C(COc1ncnc2ccccc12)Nc1ccc(Cl)c(S(=O)(=O)N2CCOCC2)c1	i	384	i	i	i
O=C(CCN1CCCCC1)c1ccccc1	i	i	i	i	nt
SMILES	NALP1 inh	SUMO Mot1 rescue	PolyA inhibitor	NALP3 yeast inh	Yeast Mot1 SUMO
O=C(O)C1CCN(Cc2ccccn2)CC1	i	i	i	i	nt
Cc1ccc(CN2CCC(Oc3ccc(C(=O)NCc4ccccn4)cc3)CC2)o1	i	i	i	i	nt
Cn1ncc(SCc2ccccc2)c(Cl)c1=O	i	i	i	i	nt
CSc1nc2nc(C(F)(F)F)cc(-c3ccccc3)n2n1	i	i	i	i	nt
O=C(NCc1csc(-c2cccs2)n1)Nc1ccc(C(F)(F)F)cc1	i	i	i	i	nt
CC(=C1C(=O)c2ccccc2C1=O)N1CCN(C/C=C/c2ccccc2)CC1	i	i	i	i	nt
CCOC(=O)c1cc([N+](=O)[O-])c([N+](=O)[O-])cc1NC(C)=O	i	487	i	nt	i
CC(C)Sc1ccc(C(=O)Nc2ccc(F)cc2F)cn1	i	537	i	i	i
COc1ccc(CCCc2nnc(SCC(=O)Nc3ccc(OC)cc3)o2)cc1	i	i	i	i	nt
CCCNC(=O)c1cc2c(C(F)(F)F)nn(C)c2s1	i	859	i	i	i
CC1CC(C)(C)N(C(=O)CN2C(=O)CCC2=O)c2ccccc21 (stereo unspecified)	i	371	i	i	i

Bioassay records: PubChem BioAssay, several laboratories
